About 83,000 compounds went through this panel and 20% of them were active in at least one assay; those are over-represented in the sample as a whole.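 Method: cells in 96-well plates; compound added at one concentration; 48 h incubation; percent growth measured; values under 10 scored active.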 Values without a mark were called inactive. The source made the active and inactive calls.
Experiments:
Assay in all cases: NCI-60 one-dose screen, 48 h (100 = growth as untreated, 0 = no growth, -100 = all killed)
Settings in all cases: 10 µM unless noted
DU-145 prostate = test system: DU-145 prostate
K-562 leukemia = test system: K-562 leukemia
MALME-3M melanoma = test system: MALME-3M melanoma
MDA-MB-231 breast = test system: MDA-MB-231 breast
RXF 393 renal = test system: RXF 393 renal
SF-268 CNS = test system: SF-268 CNS
SF-295 CNS = test system: SF-295 CNS
SF-539 CNS = test system: SF-539 CNS
UACC-257 melanoma = test system: UACC-257 melanoma
M14 melanoma = test system: M14 melanoma
HCT-15 colon = test system: HCT-15 colon
HT29 colon = test system: HT29 colon
SNB-19 CNS = test system: SNB-19 CNS
U251 CNS = test system: U251 CNS
PC-3 prostate = test system: PC-3 prostate
SK-MEL-5 melanoma = test system: SK-MEL-5 melanoma
LOX IMVI melanoma = test system: LOX IMVI melanoma
SK-MEL-28 melanoma = test system: SK-MEL-28 melanoma
UACC-62 melanoma = test system: UACC-62 melanoma
SNB-75 CNS = test system: SNB-75 CNS

| Compound | growth (DU-145 prostate) | growth (K-562 leukemia) | growth (MALME-3M melanoma) | growth (MDA-MB-231 breast) | growth (RXF 393 renal) | growth (SF-268 CNS) | growth (SF-295 CNS) | growth (SF-539 CNS) | growth (UACC-257 melanoma) | growth (M14 melanoma) | growth (HCT-15 colon) | growth (HT29 colon) | growth (SNB-19 CNS) | growth (U251 CNS) | growth (PC-3 prostate) | growth (SK-MEL-5 melanoma) | growth (LOX IMVI melanoma) | growth (SK-MEL-28 melanoma) | growth (UACC-62 melanoma) | growth (SNB-75 CNS) |
| --- | --- | --- | --- | --- | --- | --- | --- | --- | --- | --- | --- | --- | --- | --- | --- | --- | --- | --- | --- | --- |
| O=C(NC1CC1)c1cc2n(n1)CC(c1ccccc1)N2 (stereo unspecified) | 107% | 103% | 104% | 91.3% | 95.6% | 95.2% | 91.8% | 96.3% | 98.3% | 101% | 95.3% | 107% | 100% | 102% | 98.8% | 99.4% | 98.3% | 107% | – | – |
| COc1cccc(C2C3=C(COC3=O)N(CCO)c3cc4c(cc32)CCC4)c1 (stereo unspecified) | -26.5% (active) | 15.8% | 57.3% | -12% (active) | -3.06% (active) | 22.6% | -27.5% (active) | -17.9% (active) | 31.5% | -13.7% (active) | 2.3% (active) | -28.2% (active) | 11.3% | 2.42% (active) | 23.5% | -16.2% (active) | 14.8% | 46.8% | 8.14% (active) | – |
| Cc1ccc(-c2c3c(N)c4c(nc3nc3c2c(C)nn3-c2ccccc2)CCCC4)cc1 | 105% | 36.6% | 107% | 97.1% | 97% | 108% | 100% | 103% | 92.2% | 110% | 99.3% | 95.4% | 108% | – | 90.9% | 104% | 93.9% | 99.8% | 106% | – |
| COc1cc(OCc2cccc(-c3ccc(C(O)c4nccs4)cc3)c2C)cc(OC)c1C=O (stereo unspecified) | 53.6% | 18% | 7.88% (active) | 54.5% | 59.5% | 65% | 35.1% | 69.4% | 13.3% | 32% | 32.3% | 48.7% | 70.4% | 60.6% | 52.2% | -78.1% (active) | 48.8% | 57.3% | -4.45% (active) | – |
| CCCCCCCC/C=C\CCCCCCCCOc1cccc(CC(=O)NCC[N+]2(C)CCOCC2)c1 | 93.6% | 73.4% | 93.3% | 87.2% | 6.07% (active) | 70.2% | 89.1% | 96.2% | 93.6% | 87% | 96.7% | – | 72.3% | 51% | 33.3% | 99.8% | 91.3% | – | 80.2% | 49.9% |
| O=C1CCC(N2C(=O)c3cccc(NCCOCCOCCNC(=O)c4cc5c(o4)C(=O)c4ccccc4C5=O)c3C2=O)C(=O)N1 (stereo unspecified) | -97.8% (active) | 8.5% (active) | -95.2% (active) | -2.36% (active) | -39.5% (active) | -12.2% (active) | -93.9% (active) | -95.2% (active) | -82.5% (active) | -66.4% (active) | 55.1% | -16.8% (active) | -24.3% (active) | -42% (active) | 6.46% (active) | -98.2% (active) | -74.1% (active) | -38.7% (active) | -81.8% (active) | – |
| COc1ccc(C2SC(C)C(=O)N2CCc2cccs2)cc1OC (stereo unspecified) | 93.3% | 62.3% | 119% | 73.2% | 86.1% | 89.2% | 75.5% | 94.1% | 75.7% | 121% | 87.8% | 91.6% | 86.9% | 83.2% | 65.7% | 49.4% | 81.9% | 108% | 73.5% | – |
| O=[N+]([O-])c1cc2c(cc1Br)-c1ccccc1C2 | 113% | 95.6% | 110% | 90.8% | 99.5% | 98.1% | 93.4% | 101% | 98.8% | 78.7% | 45.3% | 95.9% | – | 98.5% | 91.8% | – | 88.8% | 98.4% | 82% | 86.5% |
| Cc1nc(NN)c([N+](=O)[O-])c(NN)n1 | 109% | 93.6% | 106% | 107% | 160% | 102% | 98.5% | 95.2% | 99.3% | 98.2% | 105% | – | 109% | 102% | 104% | 99.4% | 111% | 108% | 97.3% | 114% |
| COc1cc2cc(Oc3ccc(NC(=O)Nc4cccc(C(F)(F)F)c4)cc3)c(C)nc2cc1OCCN1CCCCC1 | -94.1% (active) | -49.7% (active) | -88.5% (active) | -86.8% (active) | -70.6% (active) | -78.4% (active) | -57.4% (active) | -92.4% (active) | -68.9% (active) | -64.1% (active) | -81.9% (active) | – | -55.1% (active) | -82.4% (active) | -54.6% (active) | -94.1% (active) | -94.3% (active) | -92.1% (active) | -74.2% (active) | -70.3% (active) |
| CCOC(=O)c1c(Cl)c2c(n1Cc1cc(OC)cc(OC)c1)-c1oncc1CCC2 | 21.5% | 9.73% (active) | 22.6% | 35.5% | 21.7% | 50.5% | 6.63% (active) | 7.36% (active) | 72.4% | 12.7% | 21.5% | – | 55.8% | 33.2% | 23.4% | – | 43.7% | 40.7% | 28.5% | 1.91% (active) |
| CCCCC1COc2cccc3c(SCC(=O)N(C)c4cccc5ccccc45)cc[n+]1c23 (stereo unspecified) | 105% | 88.4% | 107% | 110% | 115% | 112% | 96.5% | 96.7% | 101% | 82.8% | 94.3% | 103% | 98.7% | 99.3% | 95.8% | 98.5% | 91.2% | 111% | 99.9% | – |
| O=C(C[Si](CC(=O)c1cccc(C(F)(F)F)c1)CC(=O)c1cccc(C(F)(F)F)c1)c1cccc(C(F)(F)F)c1 | 33.2% | 4.55% (active) | 77.2% | 86.3% | 102% | 40% | 2.69% (active) | 107% | 81.8% | 89.4% | 99.1% | 62.8% | 101% | 51.6% | -14.7% (active) | 99.8% | 73.2% | 98.6% | 66.7% | – |
| Cc1nc2nc(C(F)(F)F)[nH]c2nc1C | 115% | 92.9% | 117% | 114% | 106% | 102% | 78.6% | 120% | 100% | 105% | 111% | 107% | – | 102% | 104% | – | 98.6% | 102% | 102% | 85.1% |
| O=C1c2ccccc2-c2nnc(-c3ccc(Br)cc3)cc21 | 55.8% | 16.5% | -3.82% (active) | 14.1% | 33.7% | 59.3% | 13.6% | 56.7% | 52.6% | 37.2% | 59.8% | 82.5% | 87.1% | 28.8% | 51.3% | 51.1% | 1.78% (active) | 13.8% | 16% | – |
| COc1cccc(C2C3=C(COC3=O)N(CCO)c3cc4c(cc32)OCO4)c1 (stereo unspecified) | 0.613% (active) | 21% | 82.4% | 34.6% | -14.5% (active) | 38.3% | -13.8% (active) | -19.1% (active) | 35.5% | -24.2% (active) | 18.2% | 0.226% (active) | 25.6% | 18.2% | – | 30.8% | 53.8% | 50.5% | 18.3% | – |
| CCOC(=O)c1c(Cl)c2c(n1Cc1ccc(OC)cc1)-c1oncc1CCC2 | 118% | 92.1% | 119% | 77.2% | 80.5% | 95.9% | 99% | 93.3% | 96.1% | 108% | 83.7% | 78.8% | 89.1% | 89.3% | 58.6% | 72.1% | 77.8% | 101% | 73.6% | – |

From PubChem BioAssay (NCI)
